Compound activity: PubChem BioAssay, National Center for Advancing Translational Sciences (NCATS)
Sfp inh: blocks B. subtilis Sfp PPTase activity; Q9F4F7; Biochemical Sfp PPTase activity, qHTS; Potency, µM, inactives show largest response in the series, negative = inhibition, hits mostly inhibitors; 310,000 tested, 3.5% active; AID 1490;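 also: the enzyme is Sfp with the accession as filed and its product quenches rhodamine fluorescence; potency is read from the fitted curve at half-maximal effect; 0% = enzyme reaction without inhibitor and -100% = no enzyme wells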
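Fluorescence-quenching assay with 15 nM Sfp, 5 uM rhodamine-CoA and 12.5 uM BHQ-2-labelled ybbR peptide in pH 7.6 Hepes/MgCl2 buffer. Enzyme was pre-incubated with compound for 15 min at room temperature. Rate was taken from the 30-min fluorescence change (525/598 nm).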
ELG1 repair inh: inhibitors of ELG1-dependent DNA repair in HEK293T cells | HEK293T ELG1-luciferase reporter, luminescence, 16 h; DNA damage induced by 5-fluorouridine | Potency, µM (series often up to 46.1 µM), inactives show at the highest dose activity change, negative = inhibition, most hits filed as inhibitors | 330,000 tested, 2.3% active | AID 504467; also: potency is read from the fitted curve at half-maximal effect; nearly all actives have a fitted effect of over 55% in size
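Overnight (16 hr) co-exposure of 2,000 cells/well to 5-fluorouridine and compound at 37 °C preceded detection. Luciferase was quantified via ONE-Glo luminescence; loss of signal denotes inhibition.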
Giardia killer: kills Giardia lamblia; 340,000 tested, 0.15% active; AID 540267; Giardia lamblia trophozoite viability; activity change, % at 7.66 µM, hits read low; in the data active = activity change below about -80%; inconclusive = between about -30% and that limit;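 also: parasites exposed to compound for two days anaerobically before the ATP read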
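Giardia trophozoites, 100 cells per well, were exposed to compounds for 48 hrs at 37 deg C under anaerobic conditions; viability was then read as ATP content by bioluminescence after 15-30 min at room temperature.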
FBPA coupling cs: counter-screen for Giardia aldolase inhibitors: coupling enzyme system. coupling enzyme system counterscreen, AmpLite Red fluorescence. activity change, negative = inhibition, % at 58.2 µM, hits read low. 290,000 tested, 0.67% active; in the data active = activity change below about -30%
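Compounds tested against the coupling enzymes alone at 57.5 uM final; readout was AmpLite Red fluorescence (525/598 nm) after 20 min at RT.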
The depositor's hits bear a star; ? = inconclusive; nt = not tested or not shown; ! = not active in a repeat. Compounds with a hit are over-represented: about 5.5% of the library has one in this group of screens. Unless noted, calls follow the shape of the dose curve; as a rule, active = well fitted curve in the direction sought with a large enough effect; inconclusive = small, poorly fitted or top-dose-only effect, or another doubt; inactive = no such curve, though single readings can be large; an effect the other way counts as inactive or inconclusive. Unless noted, % is scaled to controls: 0 for no effect and ±100 for the full control effect.

SMILES	Sfp inh	ELG1 repair inh	Giardia killer	FBPA coupling cs
Cc1ccc2c(c1)c1c3n2CCN(C(=O)CN2CCN(C)CC2)C3CCC1 (stereo not given)	-10%	17%	-14	-2
Cc1c(NC(=O)c2cc3c(s2)-c2ccccc2OC3)cccc1[N+](=O)[O-]	-6%	23µM*	-8	3
CCN(CC)C(=O)[C@H]1C[C@H](CC(=O)NCCCOC)C(=O)N2CCc3c([nH]c4cc(-c5ccco5)ccc34)[C@]12C	nt	-25%	-4	nt
COc1ccc(CC(=S)NCCc2ccccc2)cc1	14µM*	15%	-12	0
N#Cc1cccc(N=Cc2c(O)ccc3ccccc23)c1	-3%	11%	1	-38*
COc1cccc(/C=N/Nc2nc(N3CCCC3)nc(N3CCCC3)n2)c1O	0%	15µM*	-2	4
CCCOCC1CC(CCc2nc(=S)[nH][nH]2)C(=O)O1 (stereo not given)	56µM*	0%	0	2
COc1ccc(OCC(=O)N2CCN(c3nnc(-c4ccc(C)cc4)c4ccccc34)CC2)cc1	-13%	?	13	0
O=S(=O)(NNc1ccc(Cl)nn1)c1ccc(F)cc1	13µM*	9%	7	3
C/C(=N\NC(=O)c1ccccc1OCCOc1ccccc1)c1ccccc1F	nt	18µM*	22	nt
COC(=O)C/C=C\[C@@H](C)[C@@H](/C=N\OC[C@@H](C)[C@H](OCc1ccccc1)C(C)C)NS(=O)(=O)c1ccc(C)cc1	9%	nt	nt	3
C=C(C)COc1ccc2c(C)c(CCC(=O)N3C[C@H]4C[C@@H](C3)c3cccc(=O)n3C4)c(=O)oc2c1	7%	-16%	-6	0
CCN(CC)c1ccc(-n2c(C)c(C(C)=O)c(C(C)=O)c2C)cc1	-7%	10µM*	-2	2
CC(C)(C)c1cc(NC(=O)CSc2nnc(NCc3ccccc3)s2)n(-c2ccccc2)n1	22%	23µM*	17	-3
COc1ccc(N2C(=O)CC(Sc3n[nH]c(-c4cccc(C)c4)n3)C2=O)cc1 (stereo not given)	3.2µM*	?	8	-18
O=C(OCC(=O)N1CCCCCC1)c1cccs1	21%	?	1	-1
COc1ccc(NC(=O)CN(C)CC(=O)N2CCCCCC2)cc1	nt	15%	16	nt
CC(=O)OC[C@H]1O[C@@H](O/N=C(\C)CCC(=O)OC[C@@H]2O[C@H](C#Cc3ccccc3)C=C[C@@H]2Oc2ccc(C)cc2)[C@H](OC(C)=O)[C@@H](OC(C)=O)[C@H]1OC(C)=O	1%	nt	nt	1
CCCC(=O)NC(c1ccco1)c1cc([N+](=O)[O-])c2cccnc2c1O (stereo not given)	14µM*	21µM*	?	-27
Cc1cc(Cl)c(S(=O)(=O)N2CCN(c3ccc(F)cc3)CC2)cc1OCC(=O)NC1CCCCC1	5%	8.2µM*	9	1
CC12CCC(=O)C=C1CCC1C2CCC2(C)C1CC1C3C(=O)N(Cc4ccccc4)C(=O)C3CC(=O)C12 (stereo not given)	nt	nt	-16	nt
O=C(O)c1cccc(-c2ccc(/C=N/Nc3nn[nH]n3)o2)c1	45µM*	?	-4	1
COC(=O)c1ccc(C2c3c(oc4ccccc4c3=O)C(=O)N2CCCN2CCOCC2)cc1 (stereo not given)	25µM*	-5%	-20	1
Cc1cccc(C)c1-n1cccc1/C=C1\SC(=S)N(c2cccc(C(=O)O)c2)C1=O	40µM*	?	8	16
CN(C)S(=O)(=O)c1cccc(C(=O)Nc2n[nH]c(C(F)(F)F)n2)c1	11%	3%	-11	2
SMILES	Sfp inh	ELG1 repair inh	Giardia killer	FBPA coupling cs
CC(=O)Nc1ccc(OCCC[n+]2ccccc2)cc1	14%	-18%	-10	1
COc1ccc2sc(-c3ccc(S(C)(=O)=O)cc3)c(C(=O)NCCCN3CCCC3=O)c2c1	nt	16µM*	-21	nt
CC(C)c1ccc(NC(=O)Cn2nnc(C(=O)NCc3ccco3)c2N)cc1	10%	0%	?	6
CCOC(=O)C1=CN(CC2CCCO2)C=C(C(=O)OCC)C1c1ccccc1C(F)(F)F (stereo not given)	40µM*	?	6	-6
Cc1cc(=O)n2nc(-c3ccccc3)sc2n1	-11%	?	-14	2
CSCCC(NC(=O)c1ccco1)C(=O)N(C)CC(=O)Nc1ccccc1Br (stereo not given)	nt	12%	-4	nt
Cn1c(=O)c2c(nc(NNC(=O)C(F)(F)F)n2C)n(C)c1=O	0.89µM*	?	-10	1
